# PubChem BioAssay (NCI)
# The panel holds about 83,000 compounds, 20% with a hit somewhere; the sample as a whole holds those more often.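 Each cell line was grown in a 96-well plate and treated with one concentration of compound for 48 hours. Values below 10 were considered active.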 Active and inactive are the calls of the source.
# Tested on: HS 578T breast
# Test: NCI-60 one-dose screen, 48 h (100 = growth as untreated, 0 = no growth, -100 = all killed)
# Conditions: 10 µM unless noted
row,SMILES,growth
1,Cn1cc(C(=O)c2nc(-c3c[nH]c4ccc(F)cc34)no2)c2cc(F)ccc21,91.3% (inactive)
2,c1ccc(Cn2cc(-c3nc4ccccc4s3)c3cccnc32)cc1,110% (inactive)
3,O=[N+]([O-])c1ccccc1/C=N\NC(=S)N/N=C/c1ccccc1[N+](=O)[O-],62.9% (inactive)
4,Cn1cc(C(=O)c2nc(-c3c[nH]c4ccc(Br)cc34)no2)c2cc(F)ccc21,85% (inactive)
5,COc1cccc(-c2nc(SCC(=O)Nc3ccc(C(=O)/C=C/c4ccc(OC)c(OC)c4)cc3)[nH]c(=O)c2C#N)c1,82.4% (inactive)
6,Cc1cc(N2CCN(C)CC2)nc(NC2CCCC(Nc3ccnc4cc(Cl)ccc34)C2)n1 (stereo not drawn),-18.7% (active)
7,COCCNc1ccc2c3c(cccc13)C(=O)N(CCN(C)C)C2=O,50.8% (inactive)
8,FC(F)(F)c1[nH]ncc1-c1nc2ccc3n[nH]c(C#Cc4cccnc4)c3c2c2c1CCCC2,13.8% (inactive)
9,Cc1ccc(/C=C2\SC(=S)N(CC(=O)NCCCN3CCOCC3)C2=O)cc1,87.4% (inactive)
10,Cc1ncc(C(=O)Nc2ccc(CN3CCN(C)CC3)c(C(F)(F)F)c2)cc1C#Cc1cnc2cccnn12,-15.5% (active)
11,CC(C)(C)CC(C)(C)c1ccc(OCCOCC[N+](C)(C)Cc2ccccc2)cc1,26.1% (inactive)
12,O=C1Nc2c(ccc(Cl)c2Cl)/C1=C\c1cc(C(F)(F)F)cc(C(F)(F)F)c1,-37.6% (active)
13,Cc1cc2c3ccccc3ccc2[n+]2ccccc12,-23.7% (active)
14,COc1ccc(C2C(C#N)=C(N)Oc3n[nH]c(-c4cccs4)c32)cc1I (stereo not drawn),87.5% (inactive)
15,COc1ccc(-n2nc(C)c3c(Nc4ccc(NC(=O)Nc5cc(C(F)(F)F)ccc5F)cc4)ncnc32)cc1,28.4% (inactive)
16,CC1=CC(C)(C)Nc2ccc(Cc3ccc4c(c3)C(C)=CC(C)(C)N4)cc21,103% (inactive)
17,Clc1ccc2c(NCCNc3nc(N4CCCCC4)nc4ccccc34)ccnc2c1,37.9% (inactive)
18,Cc1ccc(C(SCC(N)C(=O)O)(c2ccccc2)c2ccc(C)cc2)cc1 (stereo not drawn),-45.6% (active)
19,CCN1CCN(c2nc(NCCNc3ccnc4cc(Cl)ccc34)c3ccccc3n2)CC1,49.8% (inactive)

row,SMILES,growth
1,CCN(CC)S(=O)(=O)c1ccc(OC)c(NC(=O)c2[nH]c(C)c3c2CCCCC3=O)c1,16.4% (inactive)
2,CCCc1cc(=O)n2c(C(=O)Nc3cccc(C(=O)OCC)c3)c(C(=O)Nc3ccc(F)cc3)sc2n1,14.3% [30 µM] (inactive)
3,OC(COc1cccc2ccccc12)CN1CCN(c2ccccc2Cl)CC1 (stereo not drawn),107% (inactive)
4,Clc1ccc2nc3nc4ccc[nH]c4cc3c2c1,92.2% (inactive)
5,CN(C)C(=S)N=Nc1c(O)[nH]c2ccccc12,13.4% (inactive)
6,Cc1cn2c(/C=C3/C(=O)Nc4c3ccc3ccccc43)c(C(F)(F)F)nc2s1,16.5% (inactive)
7,COc1ccc(C(=S)N2CCN(c3cccc(Cl)c3)CC2)cc1,118% (inactive)
8,C#CCOc1ccc2ncnc(Nc3cccc(CNC(=O)CCl)c3)c2c1,37.8% [8.25 µM] (inactive)
9,O=c1c2c3c(sc2nc(N/N=C/c2cn(-c4ccccc4)nc2-c2ccc(Cl)cc2)n1Cc1ccccc1)CCCC3,94.2% (inactive)
10,O=C(CN1C(=O)/C(=C/c2ccc(Cl)cc2)SC1=S)NCCCN1CCOCC1,84.2% (inactive)
11,CN(C)c1ccc(NC(=O)c2ccc(/C=C/C(=O)c3ncc[nH]3)cc2)cc1,88.1% (inactive)
12,CN1CCN=C1c1ccc(NC(=O)c2ccc(C(=O)Nc3ccc(C4=NCCN4C)cc3)cc2)cc1,80.3% (inactive)
13,O=c1cc(CSc2nnc(SCc3cc(=O)oc4c3ccc3ccccc34)o2)c2ccc3ccccc3c2o1,94.2% (inactive)
14,Oc1ccccc1-c1nnc(CNc2ccc(Cl)cc2)o1,57.6% (inactive)
15,CCN(CC)c1ccc(/C=N\NC(=O)/C=C/C=C/c2ccc3c(c2)OCO3)c(O)c1,68.1% (inactive)
16,O=C(Cc1ccc(/C=C/C(=O)c2ncc[nH]2)cc1)Nc1ccc(F)cc1,35.4% (inactive)
17,CSc1ccc(-c2n[nH]nc2-c2cc3ccccc3s2)cc1,58.5% (inactive)
18,CC(C)(C)N1CCC1CN (stereo not drawn),117% (inactive)
19,Cc1cc(N2CCCCCC2)nc(NC2CCCC(Nc3ccnc4cc(Cl)ccc34)C2)n1 (stereo not drawn),-51.3% (active)
